S-ASM inh: Inhibitors of Secretory Acid Sphingomyelinase (S-ASM): qHTS. 340,000 tested, 0.006% active. placental ASM, HMU-PC fluorogenic substrate, 60 min. Potency, µM (doses to about 57.5 µM), without a hit: top-dose activity change, negative = inhibition, actives largely listed as inhibitors. Sphingomyelin phosphodiesterase (Homo sapiens), P17405; further: potency means the concentration at half of the fitted maximal effect
Target sequence (P17405 47-631 limits assumed): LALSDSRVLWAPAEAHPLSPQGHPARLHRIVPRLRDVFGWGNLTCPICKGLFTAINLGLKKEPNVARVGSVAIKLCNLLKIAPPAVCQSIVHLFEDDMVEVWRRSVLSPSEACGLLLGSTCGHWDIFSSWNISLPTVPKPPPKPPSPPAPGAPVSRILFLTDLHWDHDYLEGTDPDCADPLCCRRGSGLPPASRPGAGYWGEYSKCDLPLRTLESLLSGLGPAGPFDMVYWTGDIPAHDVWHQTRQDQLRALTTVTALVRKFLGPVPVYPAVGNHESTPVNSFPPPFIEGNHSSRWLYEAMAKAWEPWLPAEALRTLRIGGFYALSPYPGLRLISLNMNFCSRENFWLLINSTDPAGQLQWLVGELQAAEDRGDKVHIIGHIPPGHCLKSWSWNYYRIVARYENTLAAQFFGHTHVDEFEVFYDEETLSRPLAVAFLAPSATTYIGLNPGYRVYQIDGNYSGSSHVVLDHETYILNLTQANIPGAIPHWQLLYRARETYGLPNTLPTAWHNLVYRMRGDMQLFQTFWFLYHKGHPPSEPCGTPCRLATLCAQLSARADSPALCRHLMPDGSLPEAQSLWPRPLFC
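Fluorogenic HMU-PC substrate (9 uM final) is turned over by placental ASM in 60 min at 37 C after a 10 min compound preincubation. Reaction ended by alkaline stop (pH 10), with fluorescence read at 386/447 nm.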
TDP1 cell CPT: qHTS for Inhibitors of human tyrosyl-DNA phosphodiesterase 1 (TDP1): qHTS in cells in presence of CPT. Potency, µM (top dose mostly 46.2 µM), for inactives: top-dose activity change, negative = growth inhibition, most hits filed as inhibitors. chicken DT40 Tdp1-/-;hTDP1 cells + 20 nM CPT, ATP luminescence, 48 h. 420,000 tested, 12% active; further: potency means the concentration at half of the fitted maximal effect; on the % scale 0 is the no-effect control and ±100 the full control effect; nearly all actives have a fitted effect of over 55% in size
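Cell growth measured by CellTiter-Glo luminescence after a minimum 48 h, 37 C compound exposure with 20 nM CPT in Tdp1-knockout DT40 cells stably expressing hTDP1, seeded 400/well; qHTS titration format.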
DT40 TDP1 no CPT: qHTS for Inhibitors of human tyrosyl-DNA phosphodiesterase 1 (TDP1): qHTS in cells in absence of CPT | 420,000 tested, 15% active | AID 686978, 2013 | Potency, µM (highest dose often 46.2 µM), for the others: at the highest dose activity change, negative = growth inhibition, actives largely listed as inhibitors | DT40 Tdp1-/- hTDP1 cells, no CPT, ATP luminescence, 48 h; further: potency means the concentration at half of the fitted maximal effect; on the % scale 0 is the no-effect control and ±100 the full control effect; nearly all actives have a fitted effect of over 55% in size
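Camptothecin absent (DMSO only). Human TDP1-complemented DT40 knockout cells, 400 cells/well, 37 °C for minimum 48 hr; ATP measured via CellTiter-Glo, 30 min dark incubation, luminescence.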
TGFb SMAD3 inh: qHTS for Inhibitors of TGF-b | HepG2 CAGA-GFP TGF-b/SMAD3 reporter, GFP fluorescence, 18 h; TGF-beta stimulated, 500 pg/mL final | Potency, µM (doses to about 46.1 µM), inactives show top-dose activity, negative = inhibition, usual class: inhibitors | AID 588855, 2011 | 410,000 tested, 1.2% active; further: potency means the concentration at half of the fitted maximal effect; on the % scale 0 is the no-effect control and ±100 the full control effect; nearly all actives have a fitted effect of over 65% in size
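First, reporter cells (HEPG2 CAGA-GFP) rested 2 h at 37 degrees C. Next, compounds were pinned in and TGF-beta added to 500 pg/mL final. After 18 h, GFP was imaged per cell and summed per well.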
HepG2 tox: qHTS for Inhibitors of TGF-b: Cytotox Counterscreen; AID 588856, 2011; HepG2 CAGA-GFP viability, ATP luminescence, 18 h; 410,000 tested, 0.76% active; Potency, µM (series often up to 46.1 µM), without a hit: at the top dose activity change, negative = cytotoxicity, hits mostly cytotoxic; further: potency means the concentration at half of the fitted maximal effect
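CellTiter-Glo luminescence gave cytotoxicity after 18 hours at 37 degrees C. The cells were HepG2 CAGA-GFP in 1% FBS DMEM, stimulated with 500 pg/mL TGF-beta after compound addition. %Activity was normalised to no-cell wells (complete cell-killing) and DMSO (no toxicity), and curves were fitted and classified.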
IL-1B inflam inh: qHTS for Inhibitors of Inflammasome Signaling: IL-1-beta AlphaLISA Primary Screen | THP-1 LPS/ATP IL-1B secretion, AlphaLISA, 16 h; hits give low values | activity change, % at 57.5 µM | AID 743279, 2014 | 360,000 tested, 4.7% active; in the data active means activity change below about -50%; inconclusive means mostly about -30% to -49%; further: on the % scale 0 is the no-effect control and ±100 the full control effect
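Secreted IL-1B measured by AlphaLISA bead assay after 16 h compound exposure of THP-1 cells; compounds (final up to 57.5 uM) added 1 h before LPS (250 ng/mL) and ATP (1.25 mM) stimulation; lower signal means less secretion.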
An asterisk follows results filed as active; i = inactive; ? = inconclusive; / = no result shown; [ ] = dose if it differs, or a comment. Rows were chosen to be rich in hits. Some 19% of all compounds tested hit in one or more screens of this group. Unless noted, the call rests on the fitted dose curve; in most records, active means well fitted curve in the direction sought with a large enough effect; inconclusive means small, poorly fitted or top-dose-only effect, or another doubt; inactive means no such curve, though single readings can be large; an effect the other way counts as inactive or inconclusive.

SMILES | S-ASM inh | TDP1 cell CPT | DT40 TDP1 no CPT | TGFb SMAD3 inh | HepG2 tox | IL-1B inflam inh
COc1cc(Nc2nc(SCC(=O)c3ccc(Cl)c(Cl)c3)nc3ccccc23)cc(OC)c1 | / | 1.3µM* | 0.65µM* | ? | -3% | /
Cn1ncc([N+](=O)[O-])c1C(=O)Nc1ccc(C2CCCCC2)cc1 | -1% | ? | ? | 3% | -1% | 0
COc1cccc(/C=C(\CC(=O)O)c2nc3ccccc3s2)c1 | 8% | -16% | -23% | -2% | -18% | 1
O=C(NCC1COc2ccccc2O1)c1ccc(F)c(S(=O)(=O)N2CCOCC2)c1 (centres undefined) | -2% | 18µM* | ? | -4% | 1% | 14
COc1ccc(NS(=O)(=O)c2ccc3c(c2)n(C)c(=O)c(=O)n3C)cc1Cl | / | -12% | ? | -14% | -9% | /
O=C(Nc1cccc(S(=O)(=O)NC2=NCCC2)c1)c1cnc(Cl)c(Cl)c1 | 0% | -21% | -18% | -30% | -14% | -30
COc1ccc(/C=N/NC(=O)c2cc(C(C)(C)C)[nH]n2)cc1COc1ccc(F)cc1F | -11% | ? | 23µM* | ? | -24% | -77*
CC1(C(=O)Nc2ccc(Cl)c(C(F)(F)F)c2)Cc2c(-c3cccc(C(N)=O)c3)ccnc2O1 (centres undefined) | / | 10µM* | 6.5µM* | ? | -59% | 0
O=C(Nc1ccc(Nc2ccncc2)cc1)c1ccc([N+](=O)[O-])cc1 | -7% | 21µM* | 15µM* | 18µM* | 18µM* | -98*
O=C(Nc1ccc(C(=O)OC2CCCCC2)cc1)c1ccncc1 | -3% | ? | ? | -5% | -35% | -6
Cc1ccc(NC2Sc3ccccc3NC2=O)cc1 (centres undefined) | -1% | ? | ? | -19% | -2% | 25
COc1ccc(OC)c(NC(=O)C2COc3ccccc3O2)c1 (centres undefined) | -7% | -21% | -20% | 8% | -3% | -11
O=C(NCc1ccncc1)C(=O)NCC1OCCN1S(=O)(=O)c1ccc(F)cc1 (centres undefined) | -1% | 6% | 8% | 0% | 0% | 32
CC(C)c1ccc(NC(=O)CSc2ncnc3c2sc2ccccc23)cc1 | / | ? | ? | -7% | 11% | /
O=C(Nc1ccc(F)cc1F)c1ccc(CN2CC(=O)N3CCCCC3C2=O)cc1 (centres undefined) | / | ? | -24% | -17% | -1% | /
CCc1ccc(S(=O)(=O)N2CC(=O)Nc3ccccc32)cc1 | -7% | -8% | -18% | -1% | -4% | 0
Nc1ccc2nc(-c3ccc(O)cc3)sc2c1 | / | 21µM* | 21µM* | 10% | -46% | /
CN(C)c1ccc(-c2csc(C(O)c3ccc(F)c(F)c3)n2)cc1 (centres undefined) | / | 16µM* | 15µM* | -23% | -38% | -15
CCOC(=O)N1CCN(S(=O)(=O)c2ccc(OC)c(Br)c2)CC1 | 2% | -9% | ? | ? | -21% | -3
Cc1ccc(C(=O)NCc2cccnc2)cc1S(=O)(=O)N1CCCCCC1 | -1% | 3% | ? | -24% | -7% | 2
COc1cccc(CNC(=O)c2cc(-c3cccs3)nc3ccccc23)c1 | / | -14% | -26% | 0% | -4% | /
Cc1cc(C)c(C)c(OCCOCCNCc2ccccc2)c1 | 2% | ? | 18µM* | ? | -51% | ?
COc1cc(-c2nn3c(Cc4ccccc4)nnc3s2)cc(OC)c1OC | -8% | 35µM* | ? | 0% | -73% | -7
CC1CCCCN1C(=S)NC(=O)c1cc(Br)ccc1Cl (centres undefined) | 1% | ? | ? | ? | -25% | 20
COc1cc(C(=S)N2CCN(c3cccc(Cl)c3)CC2)ccc1O | -17% | 10µM* | 18µM* | -22% | -9% | 10
SMILES | S-ASM inh | TDP1 cell CPT | DT40 TDP1 no CPT | TGFb SMAD3 inh | HepG2 tox | IL-1B inflam inh
O=C(NCc1ccccc1F)C1CCN(S(=O)(=O)c2ccccc2)CC1 | 10% | 16% | ? | -10% | 3% | ?
COc1ccc(CNC(=O)c2ccc(CS(=O)Cc3cccc(Cl)c3)o2)cc1 (centres undefined) | -1% | ? | -23% | -1% | -8% | -6
Nc1cc2sc(-c3ccc(C(=O)O)cc3)nc2cc1Cl | i | 8.2µM* | ? | -17% | -61% | 10
COc1ccc(N2CCN(C(=O)c3sc4nc5n(c(=O)c4c3C)CCC5)CC2)cc1 | / | ? | 23µM* | -10% | -40% | /
COc1cc(/C=C/c2ccnc3ccccc23)ccc1N(C)C | / | 2µM* | 2.2µM* | 20% | -31% | /
C#CCOCCOCCOCCNc1nc(N2CCN(C(=O)CCCCCCCCCCNC(=O)Cn3cc(C[C@@H](C)O)nn3)CC2)nc(N2CCN(C(=O)CCCCCCCCCCNC(=O)[C@@H]([C@H](C)O)n3cc(C)nn3)CC2)n1 | -8% | 7.3µM* | 7.3µM* | ? | -1% | 8
Cc1ccc2nc(-c3cccnc3SCC(=O)N3c4ccccc4CC3C)[nH]c2c1 (centres undefined) | 7% | ? | ? | 0% | -41% | -5
O=C(CCl)Nc1cccc(Oc2cnccn2)c1 | 2% | 18µM* | 9.2µM* | 16µM* | -97% | -88*
CC1=CC(C)(C)Nc2ccc(C)cc21 | 80% | -5% | -9% | -5% | -6% | 0
Cc1c(C(=O)N(Cc2ccc(N(C)C)cc2)CC2CCCO2)oc2ccccc12 (centres undefined) | -1% | 23µM* | 23µM* | ? | 4% | ?
Cc1ccc(S(=O)(=O)N2C[C@@H]3[C@H]4CC[C@H](C4)[C@@H]3[C@@H](C)[C@@H]2c2cn(Cc3ccccc3)c3ccc(F)cc23)cc1 | 11% | 21µM* | 21µM* | -5% | -19% | -7
Cc1ncc2c(c1CNS(=O)(=O)N(C)C)CCN(C(=O)/C=C/c1ccccc1Cl)C2 | / | 6%[9.04 µM] | ? | / | / | /
